In the first assay the target is SKI. Nature of the assay: pooled miR-30 sensor sort-seq; sequence = guide strand. Conditions: shRNA.
TGGAGCTCGTCGCACACCGCGT returned a sensor-assay potency score (higher = more potent) of -1.77.
Same read-out and setting: the same measure for TAGGAGTAGAAGCTGTCTCGGA: 0.278; for TCTCACTCGCTGACACTGCGGG: -0.587; for TAGATGTGGAGCTCGTCGCACA: -1.04.
The same measure, in the same setting: the same measure for TCACTCGCTGACACTGCGGGGG: -0.224; for TACACTTGCCGAAGCACTCGTG: -0.466.
Sequence TTGGTGATGAGCCCGCACGAGG came in with a sensor-assay potency score (higher = more potent) of -1.78.
Still for that read-out and setting: with TTCTTCTCGTTCTCGGCGCGGA the figure was -0.778; with TTTGGCTTCCTTGGTGTCCAGG, -1.03.
On the same count and under the same terms, the same measure for TTACACTTGCCGAAGCACTCGT: 0.441; for TACGGTCTCGCAGCGCTCGGTG: -1.18; for TTTCTCCTTCACGTCGTCCAGG: -1.07.

The target in the next assay is SLAIN1. The assay is described as above. Conditions: shRNA.
Take TACATGTCCCTTTTTTTCCTGA: the sensor-assay potency score (higher = more potent) was -0.235.
The same measure, in the same setting: the same measure for TTTATTGCCAACGAAGGTCTTG: 0.0936; for TTGCCTGAGACTTTCTTCTTGC: 0.429; for TTGAGTCAAAACTCTGACTATT: -1.16.
On the same count and under the same terms, the same measure for TATTTGAAGGAAAATACTGGGA: 0.189.
On the same count and under the same terms, with TTCTTGAAATTCCATTTCCAGC the figure was -1.69; with TTCTTCTTGCAGACGAGCCATG, -1.37.
As to TTGAGGTGAATAATACTGTTGC, the sensor-assay potency score (higher = more potent) was -0.0982.
As for TATATTAAAACACAAAAGGGAA, the sensor-assay potency score (higher = more potent) was -0.738.
The same measure, in the same setting: the same measure for TATGTCTTGATACAGATGCTGA: -0.777; for TTCTTCGGAGCTTATCTCCATT: -0.767; for TGAAGTAGAAGCATAATCTTGC: 0.776.

The target in a further assay is SLC10A3. The description is as above. The settings on record: shRNA.
In the case of TTGATGCAGAAGTCTCTCCGCT, the sensor-assay potency score (higher = more potent) is -0.433.
On the same count and under the same terms, the same measure for TTAAGGGACCTGTGCCACCACC: -1.35; for TAGTGCATGAGAACTTTGGTGG: 0.0901.
Still for that read-out and setting: the same measure for TCTCCAATGCTCAAGTAGCGGC: -0.783; for TAGAGGATTGGGTTTTCCGAGA: -0.917.
Same read-out and setting: with TTTTCTGAGTGCATAGTGCATG the figure was -0.554.
AAAGATAAGAGGCAGGAGCAGG came in with a sensor-assay potency score (higher = more potent) of -0.888.
Still for that read-out and setting: the same measure for TCAAACTCCATCACAGAGCCAT: -0.169.
Same read-out and setting: with TCTTGATGGTCAGCACCTCTGT the figure was -1.25; with TTGGGTTTTCCGAGAAGTGGGC, 0.0759; with TTCAGCAGGTGAGACCTTGATG, -1.03.
Still for that read-out and setting: with TCTTCAGCAGGTGAGACCTTGA the figure was -0.622.

A further assay concerns the target SLC10A7. The assay is described as above. Conditions: shRNA.
For TTCTGCCTTGATACCATCCAAG, the sensor-assay potency score (higher = more potent) is -1.16.
In the case of TATCTTCGGACAATCTGTCCAA, the sensor-assay potency score (higher = more potent) is -0.198.
Same read-out and setting: the same measure for TAAACTATGTTTACTTACCAAA: -1.05; for TATTGTTGCAACAGCAATGTAG: 0.00955.

These data come from the OligoGym collection.
Also: reference of the scale not given here.
